The record followed here is PubChem BioAssay (NCATS).

Molecules are shown by their SMILES. Records with an inconclusive call do not appear. A call without a number means that no potency is given here. Unmarked numbers belong to inactive results. Active and inactive are the calls of the source. Calls follow the shape of the dose curve; as a rule, active = well fitted cell-killing curve with a large enough effect; inconclusive = small, poorly fitted or top-dose-only effect; inactive = no such curve, though single readings can be large or run the other way. *1 amine or outer side, *2 acyl side, *3 side chain or, on linkers, in order; H or OH if unused. Where a SMILES comes first, the peptide text is derived from it. Bridges are numbered along the chain shown (N, C = ends). [ ]: non-standard residue; d: D form. The star is where a group is joined. ξ: configuration not given here. X10 = NC1=NCCC(C(N[*:1])C(=O)[*:2])N1; ΔAla(3-NHCONH2) = NC(=O)NC=C(N)C(=O)O; ξβ3hOrn = NCCCC(N)CC(=O)*; Dap = NC[CH](N)C(=O)O
Potency is read from the fitted curve at half-maximal effect.

The nature of this assay: qHTS of pediatric cancer cell lines to identify multiple opportunities for drug repurposing: Primary screen for MG 63 (6-TG R) cells (AID 1347105). Also: nearly all actives have a fitted effect of over 50% in size. The following applies: MG 63 (6-TG R) viability, CellTiter-Glo, 48 h; series mostly up to 46 µM. An excerpt:
Drug repurposing or repositioning has been offered as a strategy for drug development in oncology programs. This approach has special potential for childhood cancers and other rare or orphan diseases, where the expected return on new drug development has been a disincentive to pharmaceuticals. […] In this project we exploit the poly-pharmacology of drugs to discover new indications via phenotypic screening of a panel of 19 well-characterized cell lines derived from solid tumors seen in children and adolescents. The goal is to identify approved drugs with previously unrecognized anticancer properties that has the potential to reveal new mechanisms and biological processes involved in carcinogenesis or drug resistance. We employed a titration-based paradigm (quantitative high-throughput screening or qHTS), where all compounds were tested at multiple concentrations for their effect on cell viability. Concentration-response curves (CRCs) were derived directly from the primary screen, and both potency and efficacy values were used to identify compounds with robust bioactivity profiles. We screened the NIH Chemical Genomics Center (NCGC) Pharmaceutical Collection (NPC) and Mechanism Interrogation Plate (MIPE) small molecule collections of approved and investigational compounds against these cell lines; and measured metabolically active cells after 48 hours of compound treatment as a proxy for cell viability. […] Assay Submitter: Nathalia J. Martinez, National Center for Advancing Translational Sciences, National Institutes of Health, Rockville, MD, USA; email: natalia.martinez@nih.gov Shen, M et al. Quantitative high-throughput phenotypic screening of pediatric cancer cell lines identifies multiple opportunities for drug repurposing. Oncotarget 2017 Dec 19;9(4):4758-4772. PMID 29435139.
The cells were obtained from University of North Carolina (UNC), Pediatric Preclinical Testing Program (PPT), and Coriell Institute (CI). qHTS cell viability assay: Cells were assayed in growth media at a density of 500-1,000 cells/well. Five microliters of cells were dispensed into 1,536-well, white, solid-bottom, TC-treated plates (Greiner Bio One) using a multidrop dispenser and incubated at 37 degrees C, 5% CO2, under a humidified atmosphere for 5 hours. Twenty-three nanoliters of compounds and controls (neutral control DMSO or positive control bortezomib at final concentration of 2.3 µM) were subsequently transferred by Kalypsys pintool. For primary screens, the MIPE collection was tested at 11-point dilutions (final concentrations range from 0.78 nM to 46 µM) and the NPC collection at 8-point dilutions (final concentrations range from 0.59 nM to 46 µM). Compounds tested in follow-up screens were assayed at 11-point dilutions. Cells were incubated for 48 hours, followed by addition of 3 µL of CellTiter-Glo (Promega). After a 15 min incubation at room temperature, samples were analyzed for luminescence intensity using a ViewLux High-throughput CCD imager equipped with clear filters.
A general note: qHTS replaces the single test concentration by a dilution series.
Take `O=C1Nc2cc(Cl)ccc2Oc2ccccc21`: the Potency result was “inactive”.

As to `CC(COc1ccccc1)NN` (stereo not given), the Potency result is “inactive”.

For the molecule `N#C/C(=C1/SC[C@@H](c2ccc(Cl)cc2Cl)S1)n1ccnc1`, the Potency entry is “inactive”.

On to `O=C1Nc2ccccc2C1(c1ccc(O)cc1)c1ccc(O)cc1`, for which the Potency was 0.133 µM (active).

In the case of `Cc1ccc(Cl)c(OCC(O)CNC(C)(C)C)c1` (stereo not given), the Potency entry was “inactive”.

As to `O=C(COCCOCCOCC(=O)Nc1c(I)cc(I)c(C(=O)O)c1I)Nc1c(I)cc(I)c(C(=O)O)c1I`, the Potency result is “inactive”.

As for `COC(=O)/C=C(/C)N`, the Potency result is “inactive”.

Consider `C[N+](C)(CCOc1ccccc1)Cc1cccs1`, for which the Potency result was “inactive”.

As for `CCCCCC1Nc2cc(C(F)(F)F)c(S(N)(=O)=O)cc2S(=O)(=O)N1` (stereo not given), the Potency result is “inactive”.

For `CC(NC(CCc1ccccc1)C(=O)O)C(=O)N1C(=O)N(C)CC1C(=O)O` (stereo not given), the Potency entry is “inactive”.

In the case of `CNC(=O)c1c(I)c(NC(C)=O)c(I)c(C(=O)O)c1I`, the Potency result was “inactive”.

In the case of `CN=C(N)NC(=O)Nc1c(C)cccc1C`, the Potency result was “inactive”.

For `O=P(O)(O)OCC(O)CO` (stereo not given), the Potency entry is “inactive”.

Consider `O=C1Cc2cc(Cl)ccc2N1`, for which the Potency result was “inactive”.

Turning to `CC(=O)[C@H]1CC[C@H]2[C@@H]3C=CC4=CC(=O)CC[C@@]4(C)[C@@H]3CC[C@]12C`, the Potency entry is “inactive”.

On to `Oc1ccccc1`, for which the Potency result is “inactive”.

Turning to `CCCCN(CCN(CCCC)C(=O)N1CCOCC1)C(=O)N1CCOCC1`, the Potency entry is “inactive”.

In the case of `CC(C)C[C@@H]1[C@H](c2ccccc2)OC(=O)N1CCCN1CCCCCC1`, the Potency result was “inactive”.

On to `O=C(NO)c1ccccc1`, for which the Potency entry was “inactive”.

With `Cc1ncc([N+](=O)[O-])n1C`, the Potency result was “inactive”.

As to `CCCC(=O)O[C@]1(C(=O)CC)CC[C@H]2[C@@H]3CCC4=CC(=O)CC[C@]4(C)[C@H]3[C@@H](O)C[C@@]21C`, the Potency result was “inactive”.

`Nc1c[n+](N2CCOCC2)no1`: the Potency entry is “inactive”.

In the case of `Fc1ccc(C(c2ccc(F)cc2)N2CCNCC2)cc1`, the Potency result is “inactive”.

For the molecule `CC(C)(C)c1nnc(NS(=O)(=O)c2ccccc2)s1`, the Potency entry is “inactive”.

As for `CC(CCc1ccc2c(c1)OCO2)NN` (stereo not given), the Potency result is “inactive”.

`NCCCC(N)CC(=O)NCC1NC(=O)C(CO)NC(=O)C(N)CNC(=O)C(C2CCN=C(N)N2)NC(=O)C(=CNC(N)=O)NC1=O` (stereo not drawn) (H-[Dap]S[Dap](ξβ3hOrn)[ΔAla(3-NHCONH2)][X10]; lactam 1-C; configuration not given here): the activity change, negative = cytotoxic was -12% [at 0.597 µM].

For the molecule `CCCC(CCC)(C(=O)OCC)C(=O)OCC`, the Potency result was “inactive”.

Turning to `CC(=O)O[C@H]1CC[C@@]2(C)C(=CC[C@@H]3[C@@H]2CC[C@]2(C)C(C(C)=O)=CC[C@@H]32)C1`, the Potency entry is “inactive”.

Regarding `CCc1cc(S(=O)(=O)O)c2cc(C(C)C)cccc1-2`, the Potency entry is “inactive”.

As for `Nc1c(NC/C=C\COc2cc(CN3CCCCC3)ccn2)c(=O)c1=O`, the Potency result is “inactive”.

In the case of `Cc1ccccc1C(=O)N1CC/C(=N\OS(=O)(=O)O)c2ccc(Cl)cc21`, the Potency result was “inactive”.

With `CC(C)CCCC(C)NCCC(C)C` (stereo not given), the Potency result was “inactive”.

In the case of `CC(C)(Oc1ccc(Cl)cc1)C(=O)OCCCOC(=O)C(C)(C)Oc1ccc(Cl)cc1`, the Potency entry is “inactive”.

With `CCc1cccc2c(CCO)c[nH]c12`, the Potency result was “inactive”.

Consider `CC(=O)Nc1c(I)c(NC(C)=O)c(I)c(C(=O)O)c1I`, for which the Potency entry was “inactive”.

Turning to `Cc1onc(-c2c(Cl)cccc2Cl)c1C(=O)Cl`, the Potency result was “inactive”.

For the molecule `OC[C@]1(O)OC[C@@H](O)[C@H](O)[C@@H]1O`, the Potency entry was “inactive”.

Consider `CCO[C@H](Cc1ccc(OCCc2ccc(OS(C)(=O)=O)cc2)cc1)C(=O)O`, for which the Potency entry is “inactive”.

As for `CCCCCCCCCCCCCC[N+](C)(C)C`, the Potency is 26.6 µM (active).

`C/C(=N\O)[C@@H](C)NCC(C)(C)CN[C@H](C)/C(C)=N/O`: the Potency result was “inactive”.
